# Experimental data: the supplement of paper PMC4188521
# Compound: CCc1cnn2c(NCc3ccc[n+]([O-])c3)cc(N3CCCC[C@H]3CCO)nc12 [dinaciclib]
# Assay: cell viability remaining relative to DMSO control; higher = less cytotoxic (more viable cells)
# Conditions: 100 nM; 24 h
# Summary of the method: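 Cell lines from solid tumours, sourced from commercial cell banks, were treated with 100 nM of the test compound for 24 hr at a final DMSO level of ≤0.2%. ATP luminescence was measured with the CellTiter-Glo assay according to the manufacturer's instructions. Remaining viability is the ratio of light units in treated wells to those in DMSO-treated control wells, expressed as a percentage of the DMSO control. Each value is the mean of 2–6 plates, each with triplicate wells.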
row,Target,cell viability remaining
1,A2058,18.4%
2,H1437,41.9%
3,AU565,39.3%
4,H446,51.2%
5,CAPAN1,85.3%
6,OE19,77.7%
7,HCC1187,21.6%
8,KATOIII,87.5%
9,H520,30.8%
10,T47D,87.6%
11,OVCAR4,49.6%
12,CAKI1,63.5%
13,H661,34.6%
14,KURAMOCHI,121%
15,H747,73%
16,HCT15,45.4%
17,CAL51,43.8%

row,Target,cell viability remaining
1,HEC151,39%
2,HEC108,63%
3,RKO,49.6%
4,COLO679,68.6%
5,H508,75.7%
6,SNU16,52.2%
7,ACHN,72.1%
8,SW1088,58%
9,HCT8,51.3%
10,IGROV1,103%
11,SW1463,87.4%
12,KPL1,50.2%
13,COLO800,36.9%
14,CCFSTTG1,70.6%
15,H23,41.9%
16,SKMEL30,62.5%
